From PubChem BioAssay (NCATS) come the findings set out here.

Assay [1] deals with Rap guanine nucleotide exchange factor 3 (Homo sapiens) (UniProt O95398). As to the kind of experiment: Confirmatory qHTS for agonist of cAMP-regulated guanine nucleotide exchange factor 3 (EPAC1) (AID 1645881).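 Also: EPAC1 catalysed release of BODIPY-GDP from Rap1B seen as fluorescence loss; 100% = effect of cAMP agonist control; nearly all actives have a fitted effect of over 75% in size.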 A general note: Quantitative high-throughput screening tests each substance at several concentrations.
Rap guanine nucleotide exchange factor 3 (Homo sapiens), sequence (O95398 whole entry, looked up): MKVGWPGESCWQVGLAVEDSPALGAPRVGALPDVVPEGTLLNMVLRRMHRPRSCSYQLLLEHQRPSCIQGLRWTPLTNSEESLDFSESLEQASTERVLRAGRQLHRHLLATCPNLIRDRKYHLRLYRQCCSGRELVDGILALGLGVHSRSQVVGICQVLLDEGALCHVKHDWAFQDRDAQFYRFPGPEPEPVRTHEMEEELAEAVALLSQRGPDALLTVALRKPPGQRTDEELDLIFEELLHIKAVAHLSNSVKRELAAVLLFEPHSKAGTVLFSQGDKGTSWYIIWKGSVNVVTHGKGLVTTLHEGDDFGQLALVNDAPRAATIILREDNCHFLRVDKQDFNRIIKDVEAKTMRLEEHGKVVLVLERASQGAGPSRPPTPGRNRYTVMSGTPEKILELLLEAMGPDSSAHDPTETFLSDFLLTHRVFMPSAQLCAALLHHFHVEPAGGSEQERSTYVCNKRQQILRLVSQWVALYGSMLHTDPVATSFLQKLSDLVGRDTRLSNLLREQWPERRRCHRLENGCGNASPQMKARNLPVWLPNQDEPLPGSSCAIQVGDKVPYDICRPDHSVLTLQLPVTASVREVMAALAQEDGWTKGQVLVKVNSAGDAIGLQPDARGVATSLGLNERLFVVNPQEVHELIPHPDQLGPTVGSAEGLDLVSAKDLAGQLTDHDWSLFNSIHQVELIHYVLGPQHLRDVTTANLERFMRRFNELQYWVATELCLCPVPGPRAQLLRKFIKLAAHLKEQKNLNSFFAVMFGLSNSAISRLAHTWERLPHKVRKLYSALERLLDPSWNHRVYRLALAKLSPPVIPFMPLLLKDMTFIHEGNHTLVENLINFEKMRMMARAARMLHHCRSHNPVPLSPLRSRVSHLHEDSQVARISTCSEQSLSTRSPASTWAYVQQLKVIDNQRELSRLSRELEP
In assay [2] the target is Rap guanine nucleotide exchange factor 4 (Homo sapiens) (UniProt Q8WZA2). In words: Confirmatory qHTS for agonist of cAMP-regulated guanine nucleotide exchange factor 4 (EPAC2) (AID 1645884).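 Also: nucleotide exchange releases bodipy-GDP from Rap1 and this lowers its fluorescence; % is scaled to controls: 0 for no effect and ±100 for the full control effect; nearly all actives have a fitted effect of over 65% in size.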
Rap guanine nucleotide exchange factor 4 (Homo sapiens), sequence (Q8WZA2 whole entry, looked up): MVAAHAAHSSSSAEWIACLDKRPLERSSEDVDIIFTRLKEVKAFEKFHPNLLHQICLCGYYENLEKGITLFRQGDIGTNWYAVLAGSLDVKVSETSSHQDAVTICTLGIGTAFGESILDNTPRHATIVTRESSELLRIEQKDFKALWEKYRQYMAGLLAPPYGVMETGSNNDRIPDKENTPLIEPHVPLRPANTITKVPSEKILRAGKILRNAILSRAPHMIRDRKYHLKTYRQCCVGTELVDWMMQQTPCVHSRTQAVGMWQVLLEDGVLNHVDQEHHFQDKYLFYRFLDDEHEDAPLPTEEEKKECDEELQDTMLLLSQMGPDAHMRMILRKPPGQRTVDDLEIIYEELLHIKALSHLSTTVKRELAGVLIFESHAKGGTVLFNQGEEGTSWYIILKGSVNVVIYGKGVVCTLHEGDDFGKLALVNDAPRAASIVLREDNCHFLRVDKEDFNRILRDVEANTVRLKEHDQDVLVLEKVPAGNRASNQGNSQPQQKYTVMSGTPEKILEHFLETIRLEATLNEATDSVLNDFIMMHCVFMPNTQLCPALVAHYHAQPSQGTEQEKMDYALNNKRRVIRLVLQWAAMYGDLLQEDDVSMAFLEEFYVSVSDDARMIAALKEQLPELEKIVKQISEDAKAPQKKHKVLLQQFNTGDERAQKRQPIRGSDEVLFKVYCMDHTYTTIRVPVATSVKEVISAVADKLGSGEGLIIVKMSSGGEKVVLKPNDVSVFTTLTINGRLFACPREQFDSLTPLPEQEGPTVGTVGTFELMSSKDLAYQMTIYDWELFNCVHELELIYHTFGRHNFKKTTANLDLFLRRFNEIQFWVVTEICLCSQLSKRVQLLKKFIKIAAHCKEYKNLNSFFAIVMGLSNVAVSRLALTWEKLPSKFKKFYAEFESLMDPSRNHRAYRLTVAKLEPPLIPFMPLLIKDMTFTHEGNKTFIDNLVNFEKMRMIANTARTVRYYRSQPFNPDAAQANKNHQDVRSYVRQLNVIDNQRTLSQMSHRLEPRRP
For assay [3] the target is unchanged. As to the kind of experiment: Confirmatory qHTS for antagonist of cAMP-regulated guanine nucleotide exchange factor 4 (EPAC2) (AID 1645885). Also: nearly all actives have a fitted effect of over 25% in size. Also: potency is read from the fitted curve at half-maximal effect. As to activity change, negative = inhibition: % is scaled to controls: 0 for no effect and ±100 for the full control effect.
For assay [4], the target named is Rap guanine nucleotide exchange factor 3 (Homo sapiens) (UniProt O95398). As to the kind of experiment: Counterscreen qHTS for antagonist of cAMP-regulated guanine nucleotide exchange factor 3 (EPAC1) (AID 1645888).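 Also: fluorescence loss as bound BODIPY-GDP is released from Rap1B; % of control where 0% means no effect.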 The procedure, abridged: (§1)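 Rap1B-BODIPY-GDP 250 nM + GDP 50 uM; cpds 7-pt, final 9.74 nM–152 uM (activator mode) or from 7.32 nM upwards (inhibitor mode); RT; FI 480/540 nm at 5 and 30 min, then ± cAMP, reread.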
In general terms: Counterscreens check selectivity or assay interference.

Assay [5] shares this target. As to the kind of experiment: Counterscreen qHTS for agonist of cAMP-regulated guanine nucleotide exchange factor 3 (EPAC1) (AID 1645889). Also: nearly all actives have a fitted effect of over 40% in size. Also: potency is read from the fitted curve at half-maximal effect. As to activation: % of control where 0% means no effect. The essentials:
as §1

Records with an inconclusive call do not appear. A number with no mark means an inactive call. The source made the active and inactive calls. Calls follow the shape of the dose curve; as a rule, active = well fitted curve in the direction sought with a large enough effect; inconclusive = small, poorly fitted or top-dose-only effect, or another doubt; inactive = no such curve, though single readings can be large; an effect the other way counts as inactive or inconclusive.

As for `Cn1c(COc2ccccc2C(C)(C)C)nc2ccccc21`, the Potency entry in assay [1], in assay [2], in assay [3] and in assay [4] was “inactive” throughout. In addition, the Potency in assay [5] is 15.8 µM (active).
Turning to `CCC(C)[C@H]1COCCS(=O)(=O)N1Cc1ccc(Cl)cc1Cl` (stereo not given in full), the Potency result in assay [1], in assay [2], in assay [3], in assay [4] and in assay [5] was “inactive” throughout.
On to `CCn1c(SCC(=O)Nc2sc3c(c2C(N)=O)CCC(C)C3)nnc1-c1ccco1` (stereo not given), for which the Potency result in assay [1], in assay [2], in assay [3], in assay [4] and in assay [5] was “inactive” throughout.
Regarding `CCOP(=O)(OCC)C(Cc1ccc(OC)c(OC)c1)N=C(c1ccccc1)c1ccccc1` (stereo not given), the Potency entry in assay [1] and in assay [3] was “inactive” each time. The activation in assay [2] was 4.61% [at 17.1 µM, percent relative to cAMP agonist control]; in assay [5], 17.1% [at 30.8 µM]. For the same compound, in assay [4], the activity change, negative = inhibition is -11.3% [at 30.8 µM].
In the case of `O=C(c1ccc(O)c(Br)c1)c1cc(Br)ccc1O`, the Potency result in assay [1] and in assay [3] was “inactive” throughout. Moreover, the activation in assay [2] is 3.68% [at 17.1 µM, percent relative to cAMP agonist control]; in assay [5], 26.8% [at 30.8 µM]. In addition, the activity change, negative = inhibition in assay [4] is -2.96% [at 30.8 µM].
As to `COC(=O)c1ccc2nc(-c3ccc(OC)c(OC)c3)c(Cc3ccccc3)n2c1`, the Potency result in assay [1], in assay [2], in assay [3], in assay [4] and in assay [5] was “inactive” each time.
With `O=C(O)c1cccc(N2C(=O)c3cc([N+](=O)[O-])cc4cc([N+](=O)[O-])cc(c34)C2=O)c1`, the Potency entry in assay [1], in assay [2], in assay [4] and in assay [5] was “inactive” in each case. Moreover, in assay [3], the Potency is 37.9 µM (active).
On to `O=C(COC(=O)c1ccc2c(c1)C(=O)N(Cc1ccncc1)C2=O)Nc1ccccc1[N+](=O)[O-]`, for which the Potency result in assay [1], in assay [2], in assay [3], in assay [4] and in assay [5] was “inactive” each time.
Take `CCCCC(CC)C(=O)Oc1ccc(O)c(C(C)(C)C)c1` (stereo not given): the Potency result in assay [1] and in assay [3] was “inactive” in each case. Moreover, the activation in assay [2] is -3.79% [at 17.1 µM, percent relative to cAMP agonist control]; in assay [5], -16.7% [at 30.8 µM]. For the same compound, the activity change, negative = inhibition in assay [4] was 0.29% [at 30.8 µM].
Turning to `COc1ccc(/C=C2/SC(=O)N(CCC(=O)Nc3ccc(S(=O)(=O)Nc4nccs4)cc3)C2=O)cc1`, the Potency entry in assay [1], in assay [2], in assay [3], in assay [4] and in assay [5] was “inactive” throughout.
As to `COc1cccc(OCc2nc3ccccc3n2Cc2ccccc2)c1`, the Potency entry in assay [1], in assay [2], in assay [3], in assay [4] and in assay [5] was “inactive” each time.
Regarding `CC(C)(C)NC(=O)COC(=O)c1c2c(nc3ccccc13)CCC2`, the Potency entry in assay [1] and in assay [3] was “inactive” throughout. Also, the activation in assay [2] was 2.28% [at 17.1 µM, percent relative to cAMP agonist control]; in assay [5], 16.3% [at 30.8 µM]. Moreover, the activity change, negative = inhibition in assay [4] is -10.2% [at 30.8 µM].
In the case of `CCOC(=O)C(C)n1nc(-c2ccccc2)c2ccccc2c1=O` (stereo not given), the Potency entry in assay [1], in assay [2], in assay [3], in assay [4] and in assay [5] was “inactive” each time.
With `Cc1nnc(Sc2cc(NCCCO)c([N+](=O)[O-])c3nonc23)s1`, the Potency result in assay [1] and in assay [3] was “inactive” each time. For the same compound, in assay [2], the activation is 3.11% [at 17.1 µM, percent relative to cAMP agonist control]. Moreover, in assay [4], the activity change, negative = inhibition was 1.69% [at 30.8 µM]. Besides, the Potency in assay [5] was 8.91 µM (active).
Regarding `Cc1ccc(C)c(CSC2=NC(C)(C)Nc3ccccc32)c1`, the Potency entry in assay [1], in assay [2], in assay [4] and in assay [5] was “inactive” in each case. Also, in assay [3], the outcome is “inactive [at 12.7 µM]”.
With `O=[N+]([O-])c1ccc(-n2nnnc2-c2ccccc2)c([N+](=O)[O-])c1`, the Potency result in assay [1], in assay [2], in assay [3], in assay [4] and in assay [5] was “inactive” in each case.
For the compound `Cc1cccc(NC(=O)COC(=O)c2c(-c3ccccc3)noc2C)c1`, the Potency result in assay [1] and in assay [3] was “inactive” throughout. For the same compound, the activation in assay [2] is 4.55% [at 17.1 µM, percent relative to cAMP agonist control]; in assay [5], 24.2% [at 30.8 µM]. For the same compound, in assay [4], the activity change, negative = inhibition was -6.85% [at 30.8 µM].
On to `CCOC(=O)C1=C(CC)OC(N)=C(C#N)C1c1ccc(F)cc1F` (stereo not given), for which the Potency result in assay [1], in assay [2], in assay [3], in assay [4] and in assay [5] was “inactive” in each case.
For the compound `CCc1cccc(C)c1Nc1c(-c2ccsc2)nc2ncccn12`, the Potency entry in assay [1], in assay [2], in assay [4] and in assay [5] was “inactive” in each case. The outcome in assay [3] is “inactive [at 12.7 µM]”.
Turning to `O=c1cc(CSc2nc3ccccc3c(=O)[nH]2)c2ccc(O)cc2o1`, the Potency result in assay [1], in assay [2], in assay [3], in assay [4] and in assay [5] was “inactive” each time.
As for `Cc1cc(Cl)ccc1OC(C)C(=O)Nc1ccc(C(=O)Nc2ccccc2C(=O)O)cc1` (stereo not given), the Potency entry in assay [1], in assay [2], in assay [3], in assay [4] and in assay [5] was “inactive” each time.
As for `O=C(COC(=O)[C@@H]1CC(O)CN1S(=O)(=O)c1ccc(Cl)c(Cl)c1)NC(=O)NCc1ccccc1` (stereo not given in full), the Potency entry in assay [1], in assay [2], in assay [3], in assay [4] and in assay [5] was “inactive” each time.
Take `CCOC(=O)c1c(C)[nH]c(C(=O)OCC(=O)Nc2sccc2C(N)=O)c1C`: the Potency result in assay [1], in assay [2], in assay [3], in assay [4] and in assay [5] was “inactive” each time.
Regarding `O=C(NCC(c1ccco1)N1CCCC1)c1ccccc1Sc1ccc(C(F)(F)F)cc1[N+](=O)[O-]` (stereo not given), the Potency result in assay [1], in assay [2], in assay [3], in assay [4] and in assay [5] was “inactive” each time.
As for `CC(C)(C)c1ccc(OCc2ccc(C(=O)N/N=C/c3ccc(O)c(O)c3)cc2)cc1`, the Potency entry in assay [1] and in assay [3] was “inactive” each time. The activation in assay [2] is -9.36% [at 17.1 µM, percent relative to cAMP agonist control]; in assay [5], 10.5% [at 30.8 µM]. In addition, in assay [4], the activity change, negative = inhibition is -20.9% [at 30.8 µM].
Take `O=C(O)/C(=C\c1ccc(-c2ccc(F)cc2)o1)c1ccccc1`: the Potency result in assay [1], in assay [2], in assay [3], in assay [4] and in assay [5] was “inactive” throughout.
As for `COc1ccc(OCC(=O)NCc2ccc3c(c2)CCN3C(=O)c2cccc(C)c2)cc1`, the Potency result in assay [1], in assay [2], in assay [3], in assay [4] and in assay [5] was “inactive” throughout.
Take `Cc1cc(Br)cc(Cl)c1OC(=O)c1ccncc1`: the Potency result in assay [1], in assay [2], in assay [4] and in assay [5] was “inactive” in each case. Also, the Potency in assay [3] is 37.9 µM (active).
With `C[C@H](c1ccccc1)N1C[C@H](COCc2ccccc2)Oc2cc(N3CC[C@@H](O)C3)ccc2S1(=O)=O`, the Potency entry in assay [1] and in assay [3] was “inactive” in each case. For the same compound, the activation in assay [2] was 10.3% [at 17.1 µM, percent relative to cAMP agonist control]; in assay [5], 20% [at 30.8 µM]. For the same compound, in assay [4], the activity change, negative = inhibition was -15.5% [at 30.8 µM].
For `CCOC(=O)C(C)Sc1nc(-c2ccco2)cc(C(F)(F)F)c1C#N` (stereo not given), the Potency entry in assay [1] and in assay [3] was “inactive” throughout. Besides, the activation is 0.901% [at 17.1 µM, percent relative to cAMP agonist control] in assay [2] and 0.691% [at 30.8 µM] in assay [5]. In addition, the activity change, negative = inhibition in assay [4] was -10.8% [at 30.8 µM].
Regarding `COc1cc(/C=C(\C#N)c2nc3ccc(C)cc3[nH]2)ccc1OCc1ccc(C)cc1`, the Potency entry in assay [1], in assay [2], in assay [3], in assay [4] and in assay [5] was “inactive” each time.
In the case of `COc1ccc(-c2csc(C(C)(O)c3ccccc3)n2)cc1` (stereo not given), the Potency entry in assay [1] and in assay [3] was “inactive” in each case. The activation was 5.7% [at 17.1 µM, percent relative to cAMP agonist control] in assay [2] and 23.4% [at 30.8 µM] in assay [5]. For the same compound, the activity change, negative = inhibition in assay [4] is 8.72% [at 30.8 µM].
Turning to `O=C1CC(c2ccccc2)=NN1c1nc(-c2ccccc2)cs1`, the Potency result in assay [1], in assay [2], in assay [3], in assay [4] and in assay [5] was “inactive” each time.
Regarding `CC(=O)Nc1ccc(NC(=S)NC(=O)/C=C/c2ccco2)cc1`, the Potency entry in assay [1], in assay [2], in assay [3], in assay [4] and in assay [5] was “inactive” in each case.
Regarding `CCCCC(CC)COC1(c2ccccc2)OC(=O)c2ccccc21` (stereo not given), the Potency result in assay [1], in assay [2], in assay [3], in assay [4] and in assay [5] was “inactive” throughout.
`CCCN1C(=O)c2ccccc2NC1c1ccc(Cl)c(Cl)c1` (stereo not given): the Potency result in assay [1] and in assay [3] was “inactive” in each case. The activation was 5.07% [at 17.1 µM, percent relative to cAMP agonist control] in assay [2] and 12.5% [at 30.8 µM] in assay [5]. Further, in assay [4], the activity change, negative = inhibition is -17% [at 30.8 µM].
Regarding `Cc1ccc(-c2nn(-c3ccccc3)cc2C=C2SC(=S)N(CCS(=O)(=O)O)C2=O)cc1`, the Potency entry in assay [1] and in assay [3] was “inactive” in each case. The activation in assay [2] is 6.87% [at 17.1 µM, percent relative to cAMP agonist control]; in assay [5], 28% [at 30.8 µM]. Besides, the activity change, negative = inhibition in assay [4] is -16.5% [at 30.8 µM].
In the case of `O=C(NNc1cc(N2CCOCC2)nc(N2CCOCC2)n1)c1ccc([N+](=O)[O-])cc1`, the Potency result in assay [1], in assay [2], in assay [3], in assay [4] and in assay [5] was “inactive” throughout.
`Cc1ccc(NC2c3ncccc3C(=O)N2Cc2cccs2)cc1` (stereo not given): the Potency result in assay [1] and in assay [3] was “inactive” in each case. Further, the activation is -5.52% [at 17.1 µM, percent relative to cAMP agonist control] in assay [2] and 1.62% [at 30.8 µM] in assay [5]. The activity change, negative = inhibition in assay [4] was 8.01% [at 30.8 µM].
As to `Cc1cccc(NC(=O)CSCC(=O)N(C)CCOc2ccc(Cl)cc2)c1`, the Potency result in assay [1], in assay [2], in assay [3], in assay [4] and in assay [5] was “inactive” each time.
On to `COc1ccc(C(CNC(=O)c2cccc(S(=O)(=O)Nc3ccc(C)cc3)c2)N2CCOCC2)cc1` (stereo not given), for which the Potency result in assay [1], in assay [2], in assay [3], in assay [4] and in assay [5] was “inactive” throughout.
